Hits are enriched below; roughly 6.6% of the tested compounds scored in any of these assays.
KB-V1 MDR tox = qHTS assay for MDR1-selective chemotherapeutics: Primary screen using the drug-selected MDR subline cells KB-V1; Potency, µM (doses to about 46.1 µM), hits mostly cytotoxic; KB-V1 MDR cells viability, CellTiter-Glo, 72 h; hit rate 3.4% among 400,000; AID 1347076, 2019; further: nearly all actives have a fitted effect of over 60% in size
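Readout: CellTiter-Glo luminescence, 10 min after addition. Cells: KB-V1 MDR subline, 72 h at 37 degrees C with compound. Analysis: corrected, normalized data fitted to concentration-effect curves.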
MCF10A rerep = A quantitative high throughput screen for small molecules that induce DNA re-replication in MCF 10a normal breast cells. MCF 10A DNA re-replication, Hoechst nuclear intensity, 48 h. Potency, µM (series often up to 46.1 µM), hits mostly activators. hit rate 2.9% among 350,000. AID 624296, 2012; further: nearly all actives have a fitted effect of over 50% in size
PTAP TSG101 blk = qHTS Assay for Iinhibitors of HIV-1 Budding by Blocking the Interaction of PTAP/TSG101; Tumor susceptibility gene 101 protein (Homo sapiens), Q99816; Fluorescence polarization, FITC-PTAP peptide / Tsg101 binding; Potency, µM (doses to about 115 µM), most hits filed as inhibitors; 340,000 tested, under 10 active; AID 493005, 2010; active means well fitted inhibition curve with a large enough effect in the main read-out, with a control signal flat, not every such curve was filed as active; inconclusive means small, poorly fitted or top-dose-only effect, or effect the other way, or a change in a side signal; inactive means no such curve, though single readings can be large or run the other way
Target sequence (Q99816 whole entry, looked up): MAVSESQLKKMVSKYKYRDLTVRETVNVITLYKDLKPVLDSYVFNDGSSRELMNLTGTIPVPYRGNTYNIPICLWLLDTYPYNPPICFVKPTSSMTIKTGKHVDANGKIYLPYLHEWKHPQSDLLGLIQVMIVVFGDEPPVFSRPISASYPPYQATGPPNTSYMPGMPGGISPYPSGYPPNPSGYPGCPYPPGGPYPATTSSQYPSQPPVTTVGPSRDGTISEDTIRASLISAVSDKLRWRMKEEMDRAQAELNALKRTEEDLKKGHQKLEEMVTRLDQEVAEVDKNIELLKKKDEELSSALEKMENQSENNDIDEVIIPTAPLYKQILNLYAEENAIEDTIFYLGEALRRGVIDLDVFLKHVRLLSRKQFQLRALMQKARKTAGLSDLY
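Steps: Tsg101 binding domain dispensed (10 uM final), compounds pinned in DMSO, FITC-labeled PTAP-motif peptide added (50 nM final); after 20 min binding at room temperature, polarization measured.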
KB-3-1 tox = qHTS assay for MDR1-selective chemotherapeutics: Primary screen using the parental adenocarcinoma cell KB-3-1; KB-3-1 viability, CellTiter-Glo ATP luminescence, 72 h; Potency, µM (top dose mostly 46.1 µM), actives largely listed as cytotoxic; hit rate 1.4% among 400,000; AID 1347075, 2019; further: nearly all actives have a fitted effect of over 60% in size
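Cytotoxicity measured as CellTiter-Glo luminescence after 72 h at 37 C. Compound titrations were pinned onto drug-naive KB-3-1 parental adenocarcinoma cells grown in DMEM with 10% FBS, and normalized data fitted to concentration-response curves.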
SW480 rerep = A quantitative high throughput screen for small molecules that induce DNA re-replication in SW480 colon adenocarcinoma cells; AID 624297, 2012; SW480 DNA re-replication, Hoechst DNA content imaging, 48 h; hit rate 1.8% among 340,000; Potency, µM (doses to about 46.1 µM), usual class: activators; further: nearly all actives have a fitted effect of over 55% in size
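Image-based read-out: total Hoechst fluorescence of nuclei (405 nm excitation, 500-530 nm emission), with hits raising the fraction of high-intensity nuclei. SW480 colon cells incubated 48 hr with compounds at 37 C.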
RGS4 inhibitor = Inhibitors of Regulator of G Protein Signaling (RGS) 4: qHTS | Regulator of G-protein signaling 4 (Homo sapiens), P49798 | Transcreener GDP fluorescence polarization, RGS4-accelerated GTP hydrolysis | Potency, µM (series often up to 114 µM), most hits filed as inhibitors | hit rate 0.039% among 390,000 | AID 504845, 2011; further: nearly all actives have a fitted effect of over 75% in size
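MLSMR compounds (23 nl, pin-transferred) preincubated 10 min at room temperature with a 500nM (2x) first reagent, then RGS4 at 900nM (2x) plus Transcreener GDP mix added; fluorescence polarization (620/688 nm) read before and after 90 min at 30 °C.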
Numbers stand for hits; – = inactive; ? = inconclusive; · = not tested or not shown; [ ] = another dose, or the depositor's remark. Unless noted, the call rests on the fitted dose curve; in most records, active means well fitted curve in the direction sought with a large enough effect; inconclusive means small, poorly fitted or top-dose-only effect, or another doubt; inactive means no such curve, though single readings can be large; an effect the other way counts as inactive or inconclusive.

SMILES	KB-V1 MDR tox	MCF10A rerep	PTAP TSG101 blk	KB-3-1 tox	SW480 rerep	RGS4 inhibitor
Nc1c(C(=O)Nc2ccccc2)sc2nc(-c3ccco3)ccc12	?	18µM	–	?	?	?
C=CCn1c(COc2ccc3c(c2)CCCC3)nnc1SCC(=O)Nc1cccc(SC)c1	15µM	–	–	?	–	–
COc1ccc(NC(=S)NNC(=O)C2CC2c2ccc(C)cc2)cc1 (configuration not stated)	–	?	–	–	18µM	–
COc1ccc(-n2nc(C(=O)Nc3ccc(Cl)cn3)c3c4ccccc4n(C)c3c2=O)cc1Cl	?	·	·	–	·	–
Cc1ccc(S(=O)(=O)NCCC(=O)N2CCN(C/C=C/c3ccccc3)CC2)cc1	–	–	–	–	–	–
Cc1cc(NC(=O)c2ccccc2F)on1	–	–	–	–	21µM	–
O=[N+]([O-])c1cc(/C=N/NC(=S)Nc2ccccc2Cl)ccc1Cl	?	?	–	18.4µM	–	–
O=C(CSc1nnc(-c2cccnc2)s1)Nc1ccnc2ccccc12	1.64µM	–	–	2.31µM	–	–
Cc1ccc(-c2cc(-c3ccccc3)c(C#N)c(N)n2)o1	–	18µM	–	–	18µM	–[11.4 µM]
c1ccc(N2CCN(c3c4c(nc5ncnn35)CCC4)CC2)cc1	2.9µM	–	–	–	–	–
CN1CC2(Cc3cc([N+](=O)[O-])ccc31)C(=O)OC(C)(C)OC2=O	?	·	·	?	·	–
Cc1ccc(COc2ccc3oc(-c4ccccc4)c(C(=O)O)c3c2)cc1	·	·	·	·	·	–
CCN(CC)CCN1C(=O)C(O)=C(C(C)=O)C1c1ccccc1[N+](=O)[O-] (configuration not stated)	?	21µM	–	–	?	–
O=C(COc1cc2oc(=O)c3c(c2cc1Cl)CCC3)Nc1ccccn1	–	–	–	–	–	–
COc1ccc(Cn2nnnc2C(c2ccccn2)N2CCN(c3ccc(O)cc3)CC2)cc1 (configuration not stated)	–	·	·	–	·	–
CN(Cc1ccccc1)c1ncnc2c1nnn2C	–	·	·	–	·	–
CN(C)c1ccc(/C=C/c2cc(Cl)nc3ccccc23)cc1	13µM	·	·	?	·	·
Cc1cc(C)c(S(=O)(=O)N2CCC(n3c(C(F)(F)F)nc4cccnc43)CC2)c(C)c1	–	·	·	–	·	–
COc1cccc(CNC(=O)Cn2c(=O)n3nc(-c4cccc(C)c4)nc3c3ccccc32)c1	?	·	·	–	·	–
COCCn1c(C)cc(C(=O)COC(=O)c2ccc(Cl)c(S(N)(=O)=O)c2)c1C	23µM	–	–	–	–	–
CC(=O)Oc1cccc(N2C(=O)c3cccc4c([N+](=O)[O-])ccc(c34)C2=O)c1	–	21µM	–	–	?	–
N#Cc1cc2c([nH]c1=S)CCCC2	–	–	–	–	?	–
CSc1ncc(C(=O)NCc2ccc(F)cc2)c(-c2ccccc2)n1	–	·	·	–	·	–
COc1ccccc1N1CCN(C(=O)c2c(-c3ccccc3Cl)noc2C)CC1	?	–	–	21µM	?	–
Cc1ccc(NC(=O)CSc2ccc(-c3ccccn3)nn2)cc1	?	–	–	–	–	–
COc1ccc2[nH]c3c(=O)n(N)c(C)nc3c2c1	–	–	–	–	·	–
CN(C(=O)c1ccco1)c1nc(CC(=O)Nc2ccccc2)cs1	–	–	–	–	–	–
COC(=O)c1c(NC(=O)C(C)C)sc2c1C(C(=O)OC)CC2 (configuration not stated)	13µM	–	–	?	–	–
CCN=C1NN=C(c2cc(C)n(CCc3ccccc3)c2C)CS1	?	?	–	–	–	–
